The source of these data is PubChem BioAssay (NCI).

Each structure is given as a SMILES string. About 83,000 compounds went through this panel and 20% of them were active in at least one assay; those are over-represented in the sample as a whole.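 The test compound was applied at a single concentration to cells in 96-well plates for 48 hours, and percent growth was recorded.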 Values without a mark were called inactive. Activity calls are given as the source filed them.

For this experiment, the system named is OVCAR-4 ovarian. Description: NCI-60 one-dose screen, 48 h (100 = growth as untreated, 0 = no growth, -100 = all killed). Particulars: 10 µM unless noted. The method, then:
Growth inhibition of the OVCAR-4 human tumor cell line is measured as a screen for anti-cancer activity. Cells are grown in 96 well plates and exposed to the test compound for 48 hours. Compounds are tested at a single concentration, which is 10^-5 M for most compounds. The reported endpoint is percent growth (GI% or GIPRCNT), where numbers from 0 - 100% represent growth inhibition, and numbers from -100% - 0 represent cell death. For example, a value of 40 represents 60% growth inhibition. A value of 0 means no net growth occurred over the course of the experiment. A value of -40 indicates 40% of cells at the beginning of the experiment died by the end of the experiment. A value of -100 means all cells are dead at the end of the experiment.
NCI-60 Human Tumor Cell Lines Screen was performed using the standard one-dose NCI protocol, which is described in more detail at https://dtp.cancer.gov/discovery_development/nci-60/default.htm.
Compounds with GIPRCNT values below 10 were considered active. Activity score was based on GIPRCNT using the following formula: […]
Score is 0 for GIPRCNT values of 100 or above, 50 for GIPRCNT values of 0, and 100 for GIPRCNT values of -100.
Regarding `Clc1ccc(-c2cn3cc(Cc4ccc(Cl)c(Cl)c4)sc3n2)cc1`, the growth is 56.1%.

For the compound `Cc1ccc2ccc3ccc(C)nc3c2n1.Cc1ccc2ccc3ccc(C)nc3c2n1.Oc1c(Cl)cc(Cl)c2ccc(CN3CCCCC3)nc12.[Ru]`, the growth is -45.8% (active).

Regarding `C=CCn1c(SCC(=O)c2ccc(Br)cc2)nnc1-c1c[nH]c2ccccc12`, the growth is 109%.

Regarding `O=C1c2c(c3c4cc(Br)ccc4[nH]c3c3ccc4ccccc4c23)C(=O)N1CCO`, the growth was 104%.

Consider `CSc1ccc2c(c1)N(C(=O)/C(C#N)=C/c1c[nH]c3ccccc13)c1ccccc1S2`, for which the growth is 59.5%.

As to `O=C1Nc2cc(Cl)ccc2/C1=C\c1ccc(OCc2ccc(Br)cc2F)cc1`, the growth was -54.3% (active).

With `COc1cc(-c2nc3ccc(-c4nnc(SCC(=O)Nc5ccc(C(C)=O)cc5)o4)cc3[nH]2)cc(OC)c1OC`, the growth is 111%.

`COc1cccc(NC2=CC(=O)C(C)=C(C)C2=O)c1`: the growth is -1.68% (active).

As for `CC(C)(O)c1cncc(-c2ccc3ncnc(N4CCc5cc(F)c(Cl)cc54)c3c2)c1`, the growth was 20.2%.

As for `[Cl][Ru].c1ccc(-c2cc(-c3ccccn3)nc(-c3ccccn3)c2)cc1.c1ccc(-c2ccnc3c2ccc2c(-c4ccccc4)ccnc23)cc1`, the growth was 15.6%.

On to `COc1ccc(-c2nn3c(-c4ccccc4F)nnc3s2)cc1`, for which the growth was 82%.

Turning to `O=C1Nc2ccc(Cl)cc2/C1=C/c1ccc(OCC(=O)c2ccc(Br)cc2)cc1`, the growth is 91.7%.

As for `N#Cc1ccc(C(=O)CSc2nc(Nc3ccc(S(N)(=O)=O)cc3)c3ccccc3n2)cc1`, the growth was 113%.

On to `COc1ccc(NC2=C(Cl)C(=O)C(C)=C(C)C2=O)cc1OC`, for which the growth was 22%.

For the compound `CC(C)NC(=O)c1cc(-c2ccc(NC(=O)Nc3ccc(N4CCOCC4)c(C(F)(F)F)c3)cc2)nc2cccnc12`, the growth was 71.7%.

On to `Cc1sc2c(c1C)c(=O)nc1c(-c3nc(-c4ccc(F)cc4)no3)n[nH]n12`, for which the growth was 112%.

`N#Cc1c(-c2ccc(F)cc2)nc2c(C#N)c(Nc3ccccc3)nn2c1N`: the growth was 103%.

With `CCOC(=O)c1c(Nc2ccccc2)nn2c(N)c(C#N)c(-c3ccc(Cl)cc3)nc12`, the growth is 44.1%.

Turning to `COc1cc(/C=C/C(=O)c2ccc(F)cc2)ccc1Oc1nc(NCCO)nc(N2CCOCC2)n1`, the growth was 88.4%.

Take `N=C1CC(=O)NN1C(=O)CSc1nc2sc3c(c2c(=O)n1-c1ccc(Cl)cc1)CCCC3`: the growth was 103%.

Consider `Nc1nc(N)c2c(n1)NC(c1ccc(F)cc1)CC(c1ccc(Nc3nc(NCCO)nc(Nc4ccc(Cl)cc4)n3)cc1)=N2` (stereo not given), for which the growth is 3.03% (active).

As to `CCCCN1C(=O)/C(=c2\sc3n(c2=O)C2C(NN=3)N(CC)C(=O)N2CC)c2cc(Cl)ccc21` (stereo not given), the growth was 89.7%.

For `N#Cc1nc(-c2ccccc2)oc1S(N)(=O)=O`, the growth was 84.2%.

As to `CN1C(=O)N(c2ccccc2)C2N=C(N/N=C/c3ccccc3)SC21` (stereo not given), the growth was 68.3%.

For `N/C(=N\c1nc2c(Cl)cc(Cl)cc2s1)C(Cl)(Cl)Cl`, the growth is 67.9%.

As for `OC1CCc2c(-c3ccc4ncnc(N5CCc6cc(F)c(Cl)cc65)c4c3)cncc21` (stereo not given), the growth was 56.1%.

Regarding `COc1cc(N=Cc2sc(Nc3nccs3)nc2O)cc(OC)c1OC`, the growth is 82.9%.

`c1ccc(CNc2ncnc3ccc(-c4cnc5[nH]ncc5c4)cc23)cc1`: the growth is 79.4%.

With `CCOC(=O)c1csc(NC(=O)CSc2nc3sc4c(c3c(=O)n2-c2ccc(Cl)cc2)CCCC4)n1`, the growth is 103%.

With `Nc1nc(N)c2c(n1)NC(c1ccc(C(F)(F)F)cc1)CC(c1ccc(Nc3nc(NCCO)nc(Nc4ccc(Cl)cc4)n3)cc1)=N2` (stereo not given), the growth is -9.44% (active).

As for `Cn1c(SCC(=O)c2cccs2)nc2ccccc2c1=O`, the growth was 92.9%.

For `CC(=NNc1ncnc2ccccc12)c1ccc(S(C)(=O)=O)cc1`, the growth was 122%.

In the case of `O=C(c1ccc(Cl)cc1)C1[C@H](c2ccc(Cl)cc2)[C@@H](c2ccccc2)NC12C(=O)Nc1ccc(Br)cc12` (stereo not given in full), the growth is 44.6%.

Regarding `Cn1cc(-c2cc(N)n3nc(-c4cn(C)c5ccc(Cl)cc45)cc3n2)c2cc(Cl)ccc21`, the growth was 75.1%.

Take `O=C(CSc1nc2sc3c(c2c(=O)n1-c1ccc(Cl)cc1)CCCC3)NNC(=O)Nc1cccc(C(F)(F)F)c1`: the growth was 22.5%.

Consider `COC(=O)C1CN(S(=O)(=O)/N=C2\NC(=O)NC2=C(Cl)Cl)C1`, for which the growth is 123%.

Take `C[C@@H](Nc1c(C#N)cnc2ccc(-c3cnc(N)nc3)cc12)c1ccccc1`: the growth was 4.34% (active).

For `CSCCC(C(=O)O)N1C(=O)/C(=C/c2ccc(O)c(O)c2)SC1=S` (stereo not given), the growth was 101%.

Turning to `CO/N=C1\CCc2c(sc(NC(=O)c3cccc(C(F)(F)F)c3)c2C(N)=O)C1`, the growth was -45.4% (active).

As for `CN(C)c1ccc(-c2c(NC(C)(C)C)nc3c(OCCc4ccccc4)cccn23)cc1`, the growth was 31.3%.
